# High-throughput results as filed in PubChem.
# A selection: hits, their analogues and other compounds. The true share with any hit is near 3.1%.
# RAD52 anneal inh: RAD52 (human) annealing inhibition. AID 651710. P43351. inhibition, % at 18.7 µM. 360,000 tested, 0.46% active. recombinant RAD52 DNA annealing, FRET fluorescence;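 active = every replicate showing at least 50% inhibition; inconclusive = mean inhibition at least 50% but not in every replicate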
# MLL AF4-AF9 inh: inhibitors of human MLL-AF4/AF9 interaction; AID 651704; 350,000 tested, 0.47% active; AlphaScreen, biotin-AF4 peptide binding to FLAG-AF9; inhibition, % at 10 µM;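 active = every replicate reaching a set inhibition limit, whatever the replicate mean, cut at about 25% in these data; inconclusive = mean inhibition reaches that limit but some replicates miss it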;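 also: 0% = plate neutral control median and 100% = total signal loss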
# GSIS activator: GLuc luminescence reporter in INS-1E cells, primary screen for activators of glucose-dependent secretion of insulin. activation, % at 16.6 µM. 370,000 tested, 0.61% active. AID 743287. INS-1E GLuc reporter insulin secretion, 2-3 h;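 active = lowest replicate activation of at least 40%, so every replicate reaches that level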;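 also: 0% = median of neutral control wells and 100% = median of IBMX positive control wells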
# DENV2 CPE rescue: protects cells from dengue virus 2 cytopathic effect; CPE inhibition, % at 9.99 µM; 350,000 tested, 1.7% active; DENV2-infected cells, cytopathic effect rescue, plate reader; in the data active = CPE inhibition above about 20%, passing the limit was not always enough; inconclusive = no clear call, values can overlap the other calls; tested in BHK-21 cells;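 also: 0% = median of neutral control wells and 100% = median of positive control wells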
# RAD54 inh: blocks human RAD54 Holliday junction branch migration | FAM/BHQ fluorescence | Q92698 | inhibition, % at 10.4 µM | 360,000 tested, 0.14% active;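 active = mean normalized replicate activity at least 40 and at least half of replicates scoring 40 or more; inconclusive = only one of the two criteria met; inactive = mean below 40 and under half of replicates reaching 40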;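 also: 0% = median of neutral control wells and 100% = median of positive control wells; inhibitors cause a drop in the FAM fluorescence signal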
# Target sequence (Q92698 whole entry, looked up): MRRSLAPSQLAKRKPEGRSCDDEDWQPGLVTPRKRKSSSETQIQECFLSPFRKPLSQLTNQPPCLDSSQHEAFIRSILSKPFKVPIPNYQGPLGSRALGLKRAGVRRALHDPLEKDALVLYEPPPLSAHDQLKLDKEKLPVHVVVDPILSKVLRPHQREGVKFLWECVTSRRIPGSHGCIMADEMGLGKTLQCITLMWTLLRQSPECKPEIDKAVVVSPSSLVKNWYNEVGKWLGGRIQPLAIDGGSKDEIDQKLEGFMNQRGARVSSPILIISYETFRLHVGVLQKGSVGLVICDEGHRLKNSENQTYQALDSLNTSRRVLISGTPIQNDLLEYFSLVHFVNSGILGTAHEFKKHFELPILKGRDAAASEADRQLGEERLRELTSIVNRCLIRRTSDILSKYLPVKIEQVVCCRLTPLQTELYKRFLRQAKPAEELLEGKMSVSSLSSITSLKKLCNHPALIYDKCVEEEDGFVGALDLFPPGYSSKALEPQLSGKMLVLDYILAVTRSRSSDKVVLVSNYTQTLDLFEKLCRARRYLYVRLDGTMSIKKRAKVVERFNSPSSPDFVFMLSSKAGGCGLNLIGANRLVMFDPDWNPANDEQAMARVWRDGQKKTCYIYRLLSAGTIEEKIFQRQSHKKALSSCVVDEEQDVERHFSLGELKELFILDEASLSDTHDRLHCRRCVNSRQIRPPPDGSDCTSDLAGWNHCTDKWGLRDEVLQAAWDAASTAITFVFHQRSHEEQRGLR
# dFosB activator: activators of mouse delta FosB homodimer | P13346 | purified delta FosB, TAMRA-CDK5 oligo fluorescence polarization; percent of positive-control signal above neutral wells | activation, % at 25 µM | 340,000 tested, 0.99% active | AID 493131;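 active = mean activation above about 17%, with every replicate also reaching it, limit read from the data, passing the limit was not always enough; inconclusive = only one of the two conditions met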
# Active calls of the source: *; ? = inconclusive; . = no result given; ! = not confirmed by another sample.
SMILES,RAD52 anneal inh,MLL AF4-AF9 inh,GSIS activator,DENV2 CPE rescue,RAD54 inh,dFosB activator
CN(C)CC#Cc1ccc([C@@H]2[C@@H](CO)N3CCCCN(CC4CC4)C[C@H]23)cc1,55*,16,22,-5,0,.
Cc1noc(C)c1NC(=O)N(C)C[C@@H]1OCCCC[C@@H](C)Oc2ccc(NC(=O)Nc3cccc4ccccc34)cc2C(=O)N([C@@H](C)CO)C[C@@H]1C,.,-1,.,38*,.,.
O=S1(=O)N[C@@H](Cc2ccccc2)COc2cc(N3CCOCC3)ccc21,-3,-2,-5,54*,.,.
COc1ccc(Nc2nc(N)nc(CN3CCc4ccccc4C3)n2)cc1,-18,3,-7,9,-2,0
C[C@@H]1CN([C@H](C)CO)S(=O)(=O)c2ccc(C#CC3CC3)cc2O[C@@H]1CN(C)C(=O)c1ccccn1,0,0,-9,5,10,.
Cn1nc(C(F)(F)F)c(-c2ccc(Br)cc2)c1NC(=O)CSCC(=O)O,-6,.,-7,58*,.,1
CCC(=O)Nc1ccc2c(c1)C(=O)N(C)[C@@H]1CC[C@@H](CC(=O)NC3Cc4ccccc4C3)O[C@H]1CO2,5,-9,-5,8,-8,.
CCNC(=O)COC(=O)c1cc(=O)[nH]c2ccccc12,.,.,.,.,-5,-1
COc1cccc(OCCCN2CCC(C(O)(c3ccccc3)c3ccccc3)CC2)c1,4,5,9,-5,.,.
COc1ccc(S(=O)(=O)N2CCCCN3[C@H](CO)[C@@H](c4ccc(C#CC5CC5)cc4)[C@@H]3C2)cc1,-24,-5,6,8,6,.
C[C@@H]1CN([C@H](C)CO)C(=O)CCCn2cc(nn2)CO[C@H]1CN(C)S(=O)(=O)c1cccc(F)c1,0,-2,19,-6,-4,.
Cc1ccc(-c2ccc(C3[C@H]4CNC[C@@H]3N4S(=O)(=O)c3ccccc3)cc2)cc1 (stereo partly specified),47,4,-11,-10,.,.
O=C(Cn1ccc(NC(=O)OCc2ccccc2)nc1=O)NCCN1CCOCC1,-11,.,26,13,7,6
Cc1noc(C)c1NC(=O)N(C)C[C@H]1OCCCC[C@H](C)Oc2ccc(NC(=O)NC(C)C)cc2C(=O)N([C@@H](C)CO)C[C@H]1C,-3,-2,20,-9,1,.
CC(C)(C)OC(=O)C[C@H]1C/C=C\C[C@@H](CC(=O)N[C@@H](CO)Cc2ccccc2)C(=O)NC[C@H](c2ccccc2)OC1=O,-18,-4,-4,58*,-6,?
Cc1cc(NC(=O)CSc2nc(N)c(NC(=O)c3ccccc3)c(=O)[nH]2)no1,-5,2,3,-6,.,11
CCc1ccc(/C=C2\SC(=S)N(CCCC(=O)N3CCN(C)CC3)C2=O)cc1,-57,33*,-15,-5,5,.
CCC(=O)N1C[C@@H](C)[C@@H](OC)CN(C)C(=O)c2ccc(NC(=O)c3ccc(F)cc3)cc2OC[C@@H]1C,4,-1,2,2,-3,.
C[C@H]1CN([C@@H](C)CO)C(=O)c2cccc(NS(=O)(=O)c3cn(C)cn3)c2O[C@@H]1CN(C)C(=O)NC1CCCCC1,-4,-2,23,?,5,.
CN1C(=O)c2cc(NC(=O)C3CCCC3)ccc2OC[C@@H]2O[C@@H](CC(=O)NCC(F)(F)F)CC[C@H]21,-19,-1,-3,-8,6,.
Cc1ccccc1-c1ccc(C2[C@@H]3CN(C(=O)Cc4ccncc4)C[C@H]2N3)cc1 (stereo partly specified),.,.,-9,86*!,.,.
CO[C@H]1CN(C)C(=O)c2ccc(NC(=O)c3ccc(F)cc3)cc2OC[C@@H](C)N(C(C)=O)C[C@@H]1C,3,1,-5,2,4,.
Cc1ccc(S(=O)(=O)N(CC(=O)O)Cc2ccco2)cc1,-22,-1,2,28*,.,-1
C[C@@H]1CN([C@@H](C)CO)S(=O)(=O)c2ccc(C#CCN(C)C)cc2O[C@H]1CN(C)Cc1ccccc1,6,13,28,24*,0,.
COc1ccc(C)c2sc(N(CCCN(C)C)C(=O)c3ccc(S(=O)(=O)N4CCc5ccccc5C4)cc3)nc12,95*,-7,189*,1,-1,70*
SMILES,RAD52 anneal inh,MLL AF4-AF9 inh,GSIS activator,DENV2 CPE rescue,RAD54 inh,dFosB activator
CC(C)(C)N(Cc1ccccc1)C(=O)COC(=O)C1CCN(c2ccc(C(F)(F)F)cn2)CC1,-24,-2,-54,44*,6,-7
O=C(Cn1ccc(NC(=O)OCc2ccccc2)nc1=O)NCCCN1CCCC1=O,-4,2,8,114*,4,1
NC(=S)N=Nc1ccc(NN=C(N)N)cc1,26,-1,1,1,45,29*
COc1ccc2c3c([nH]c2c1)[C@@H](CO)N(Cc1ccccc1)CC31CN(C(=O)NC(C)C)C1,-43,0,-3,8,.,.
O=C1c2cccc3cccc(c23)C(=O)N1CCN1CCN(CC(O)COc2ccccc2)CC1 (stereo unspecified),.,.,5,.,42,14
COc1ccc2c3c(n(C)c2c1)[C@H](CO)N(C(=O)NC(C)C)CC31CCN(CC2CCCC2)CC1,8,-2,-9,40*,.,.
C/C=C/c1ccc2c(c1)O[C@H](CN(C)C(C)=O)[C@H](C)CN([C@@H](C)CO)S2(=O)=O,15,-3,14,45*,-8,.
CN(Cc1cccc([N+](=O)[O-])c1)Cc1cccc2ccccc12,1,12,-29,5,1,-2
C[C@H]1CN([C@@H](C)CO)C(=O)CCCn2nncc2CO[C@@H]1CN(C)S(=O)(=O)c1ccc(C#N)cc1,5,-1,0,-15,.,.
CS(=O)(=O)Nc1ccc(C2=NN(S(C)(=O)=O)C(c3ccccc3)C2)cc1 (stereo unspecified),.,.,17,.,1,-2
